Results published in the supplement of paper PMC11732987, “Enantioselective OTUD7B fragment discovery through chemoproteomics screening and high-throughput optimisation” (Communications Chemistry, 2025).

Assays:
Test in all cases: log2 ratio of Biotin-Ahx-Ub-VS probe labelling (fragment/DMSO); higher = less target engagement (more negative = stronger competition), active = hit call of the paper (q ≤ 0.05, log2 ratio ≤ -1)
Details in all cases: compound concentration: 200 uM; treatment time: 3 h
[1] = molecular target: USP34 (UniProt Q70CQ2)
Chain of USP34 (Q70CQ2 whole entry, the tested form may be a part): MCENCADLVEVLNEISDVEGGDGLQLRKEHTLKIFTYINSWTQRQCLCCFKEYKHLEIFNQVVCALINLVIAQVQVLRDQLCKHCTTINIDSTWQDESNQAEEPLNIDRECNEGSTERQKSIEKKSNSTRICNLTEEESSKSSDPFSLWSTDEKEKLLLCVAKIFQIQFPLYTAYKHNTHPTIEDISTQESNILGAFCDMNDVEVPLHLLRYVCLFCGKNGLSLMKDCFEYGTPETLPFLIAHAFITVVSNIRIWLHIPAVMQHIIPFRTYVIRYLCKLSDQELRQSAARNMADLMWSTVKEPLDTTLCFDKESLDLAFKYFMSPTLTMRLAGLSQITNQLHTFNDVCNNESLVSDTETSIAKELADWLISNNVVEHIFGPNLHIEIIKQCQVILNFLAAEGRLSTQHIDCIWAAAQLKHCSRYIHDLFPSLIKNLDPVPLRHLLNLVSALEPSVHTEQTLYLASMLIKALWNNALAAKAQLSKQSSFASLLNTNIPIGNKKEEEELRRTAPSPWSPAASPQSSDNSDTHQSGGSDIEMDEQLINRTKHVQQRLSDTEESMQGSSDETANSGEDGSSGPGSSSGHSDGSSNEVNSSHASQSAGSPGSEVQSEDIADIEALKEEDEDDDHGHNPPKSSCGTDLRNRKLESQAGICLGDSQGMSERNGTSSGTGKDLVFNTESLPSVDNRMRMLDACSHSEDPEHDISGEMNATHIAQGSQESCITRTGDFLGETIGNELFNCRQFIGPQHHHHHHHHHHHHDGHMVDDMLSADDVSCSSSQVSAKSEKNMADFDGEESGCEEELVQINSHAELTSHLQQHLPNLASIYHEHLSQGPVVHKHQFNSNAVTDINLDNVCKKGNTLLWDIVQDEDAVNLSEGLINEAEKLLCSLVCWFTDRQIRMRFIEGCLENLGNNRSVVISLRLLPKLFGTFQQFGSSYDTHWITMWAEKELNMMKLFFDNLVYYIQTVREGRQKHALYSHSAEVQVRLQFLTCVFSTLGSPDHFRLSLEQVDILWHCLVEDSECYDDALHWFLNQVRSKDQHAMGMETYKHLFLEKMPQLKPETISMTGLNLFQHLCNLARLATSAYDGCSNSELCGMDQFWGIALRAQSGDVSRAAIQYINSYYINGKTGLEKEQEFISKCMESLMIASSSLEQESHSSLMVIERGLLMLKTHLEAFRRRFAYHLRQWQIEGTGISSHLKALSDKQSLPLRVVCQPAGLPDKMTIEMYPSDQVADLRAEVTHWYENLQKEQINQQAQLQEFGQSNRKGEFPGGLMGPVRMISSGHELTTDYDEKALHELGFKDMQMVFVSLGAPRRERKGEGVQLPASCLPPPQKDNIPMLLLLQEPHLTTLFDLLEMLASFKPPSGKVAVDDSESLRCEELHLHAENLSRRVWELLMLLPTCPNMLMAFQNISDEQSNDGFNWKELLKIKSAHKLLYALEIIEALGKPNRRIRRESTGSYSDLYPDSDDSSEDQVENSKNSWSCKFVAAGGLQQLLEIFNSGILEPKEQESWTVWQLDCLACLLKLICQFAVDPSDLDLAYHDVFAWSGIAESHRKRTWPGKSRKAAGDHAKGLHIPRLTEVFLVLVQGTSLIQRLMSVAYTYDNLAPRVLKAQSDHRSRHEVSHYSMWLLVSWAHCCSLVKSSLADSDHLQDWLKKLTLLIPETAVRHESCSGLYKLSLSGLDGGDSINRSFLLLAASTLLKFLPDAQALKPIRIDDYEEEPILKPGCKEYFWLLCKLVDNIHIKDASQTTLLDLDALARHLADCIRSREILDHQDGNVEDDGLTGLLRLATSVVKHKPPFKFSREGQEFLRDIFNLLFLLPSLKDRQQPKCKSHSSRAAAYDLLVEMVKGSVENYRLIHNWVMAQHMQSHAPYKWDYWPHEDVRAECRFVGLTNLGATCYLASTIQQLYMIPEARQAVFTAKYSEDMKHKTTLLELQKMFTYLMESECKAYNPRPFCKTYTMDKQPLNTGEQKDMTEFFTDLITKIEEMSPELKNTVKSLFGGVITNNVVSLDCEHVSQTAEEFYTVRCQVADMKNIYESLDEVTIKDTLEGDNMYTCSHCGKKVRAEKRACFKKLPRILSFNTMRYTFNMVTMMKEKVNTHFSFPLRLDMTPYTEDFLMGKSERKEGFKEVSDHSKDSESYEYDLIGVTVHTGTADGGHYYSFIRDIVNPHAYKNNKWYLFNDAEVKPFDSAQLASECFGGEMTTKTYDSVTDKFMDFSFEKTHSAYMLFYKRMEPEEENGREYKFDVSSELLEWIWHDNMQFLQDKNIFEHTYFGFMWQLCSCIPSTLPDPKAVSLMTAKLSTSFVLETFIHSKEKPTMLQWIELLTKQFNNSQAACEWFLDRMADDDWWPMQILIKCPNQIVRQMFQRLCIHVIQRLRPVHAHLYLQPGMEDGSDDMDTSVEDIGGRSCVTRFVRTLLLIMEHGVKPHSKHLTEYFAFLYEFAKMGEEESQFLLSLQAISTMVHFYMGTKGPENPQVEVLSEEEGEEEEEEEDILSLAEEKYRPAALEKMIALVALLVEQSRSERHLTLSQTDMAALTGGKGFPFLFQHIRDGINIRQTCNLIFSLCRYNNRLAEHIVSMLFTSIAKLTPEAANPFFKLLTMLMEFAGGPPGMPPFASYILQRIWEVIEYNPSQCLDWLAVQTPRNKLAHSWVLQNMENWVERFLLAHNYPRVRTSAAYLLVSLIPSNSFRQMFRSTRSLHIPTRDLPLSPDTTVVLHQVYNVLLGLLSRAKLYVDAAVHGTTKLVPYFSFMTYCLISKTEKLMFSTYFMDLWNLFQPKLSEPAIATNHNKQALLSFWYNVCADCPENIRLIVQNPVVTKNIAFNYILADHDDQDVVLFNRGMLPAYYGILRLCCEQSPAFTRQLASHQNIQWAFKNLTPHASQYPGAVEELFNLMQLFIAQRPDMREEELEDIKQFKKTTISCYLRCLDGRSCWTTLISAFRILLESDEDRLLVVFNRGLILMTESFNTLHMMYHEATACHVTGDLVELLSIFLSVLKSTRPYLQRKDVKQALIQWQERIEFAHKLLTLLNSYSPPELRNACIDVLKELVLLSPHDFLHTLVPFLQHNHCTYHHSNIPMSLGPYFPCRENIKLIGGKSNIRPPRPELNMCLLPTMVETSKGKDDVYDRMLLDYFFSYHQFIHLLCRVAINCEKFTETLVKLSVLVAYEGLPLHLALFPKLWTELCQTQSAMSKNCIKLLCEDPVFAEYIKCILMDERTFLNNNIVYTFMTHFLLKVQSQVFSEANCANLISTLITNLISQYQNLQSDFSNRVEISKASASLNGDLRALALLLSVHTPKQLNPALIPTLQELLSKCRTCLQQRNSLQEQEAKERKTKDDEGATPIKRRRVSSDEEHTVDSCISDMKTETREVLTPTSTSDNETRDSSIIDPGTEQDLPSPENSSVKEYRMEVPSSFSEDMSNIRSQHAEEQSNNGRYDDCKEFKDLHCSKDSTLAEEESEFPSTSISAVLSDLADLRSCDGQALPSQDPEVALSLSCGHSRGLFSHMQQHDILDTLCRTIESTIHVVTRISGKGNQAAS
Method in brief: (§1)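 Labelled DUBs were enriched with NeutrAvidin, digested with LysC and trypsin, and run by diaPASEF LC-MS/MS. The labelling used Biotin-Ahx-Ub-VS at 0.5 µM final for 1 h on HEK293T lysate (495 µg per sample) previously treated in triplicate with fragment at 200 µM or vehicle for 3 h. Values are average log2 fragment/vehicle ratios by unpaired t-test on global-median-normalised Spectronaut quantities of proteins with ≥2 unique peptides.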

[2] = molecular target: T1, USP36 (UniProt Q9P275)
T1 sequence (whole entry): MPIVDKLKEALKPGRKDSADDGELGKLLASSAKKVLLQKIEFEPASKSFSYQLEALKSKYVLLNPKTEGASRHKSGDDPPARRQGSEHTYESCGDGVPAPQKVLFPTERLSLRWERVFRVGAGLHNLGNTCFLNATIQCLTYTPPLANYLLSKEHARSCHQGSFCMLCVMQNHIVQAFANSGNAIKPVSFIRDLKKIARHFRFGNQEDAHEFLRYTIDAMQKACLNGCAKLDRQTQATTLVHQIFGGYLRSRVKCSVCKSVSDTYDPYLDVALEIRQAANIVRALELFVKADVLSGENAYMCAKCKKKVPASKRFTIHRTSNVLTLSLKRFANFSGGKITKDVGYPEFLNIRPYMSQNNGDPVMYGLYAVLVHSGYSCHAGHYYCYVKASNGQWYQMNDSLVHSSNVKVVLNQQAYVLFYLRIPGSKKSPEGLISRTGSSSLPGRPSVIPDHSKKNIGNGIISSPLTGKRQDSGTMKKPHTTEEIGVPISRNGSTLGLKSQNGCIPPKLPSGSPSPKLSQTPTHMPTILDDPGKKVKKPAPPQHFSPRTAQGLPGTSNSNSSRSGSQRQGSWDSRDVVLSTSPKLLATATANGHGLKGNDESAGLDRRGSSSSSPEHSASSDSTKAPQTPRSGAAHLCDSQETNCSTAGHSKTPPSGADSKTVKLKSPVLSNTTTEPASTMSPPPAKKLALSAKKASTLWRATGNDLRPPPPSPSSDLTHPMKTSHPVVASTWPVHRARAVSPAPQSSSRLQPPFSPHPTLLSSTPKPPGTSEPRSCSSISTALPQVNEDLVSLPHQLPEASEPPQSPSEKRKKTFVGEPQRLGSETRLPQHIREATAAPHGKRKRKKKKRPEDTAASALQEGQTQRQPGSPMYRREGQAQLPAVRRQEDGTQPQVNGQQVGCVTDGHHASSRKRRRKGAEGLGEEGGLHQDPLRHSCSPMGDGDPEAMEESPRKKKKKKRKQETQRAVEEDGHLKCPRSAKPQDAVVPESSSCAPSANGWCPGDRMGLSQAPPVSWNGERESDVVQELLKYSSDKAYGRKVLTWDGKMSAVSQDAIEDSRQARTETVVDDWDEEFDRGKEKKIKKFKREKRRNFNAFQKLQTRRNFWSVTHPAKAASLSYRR
Method in brief: as §1

[3] = molecular target: T2, USP38 (UniProt Q8NB14)
T2 sequence (whole entry): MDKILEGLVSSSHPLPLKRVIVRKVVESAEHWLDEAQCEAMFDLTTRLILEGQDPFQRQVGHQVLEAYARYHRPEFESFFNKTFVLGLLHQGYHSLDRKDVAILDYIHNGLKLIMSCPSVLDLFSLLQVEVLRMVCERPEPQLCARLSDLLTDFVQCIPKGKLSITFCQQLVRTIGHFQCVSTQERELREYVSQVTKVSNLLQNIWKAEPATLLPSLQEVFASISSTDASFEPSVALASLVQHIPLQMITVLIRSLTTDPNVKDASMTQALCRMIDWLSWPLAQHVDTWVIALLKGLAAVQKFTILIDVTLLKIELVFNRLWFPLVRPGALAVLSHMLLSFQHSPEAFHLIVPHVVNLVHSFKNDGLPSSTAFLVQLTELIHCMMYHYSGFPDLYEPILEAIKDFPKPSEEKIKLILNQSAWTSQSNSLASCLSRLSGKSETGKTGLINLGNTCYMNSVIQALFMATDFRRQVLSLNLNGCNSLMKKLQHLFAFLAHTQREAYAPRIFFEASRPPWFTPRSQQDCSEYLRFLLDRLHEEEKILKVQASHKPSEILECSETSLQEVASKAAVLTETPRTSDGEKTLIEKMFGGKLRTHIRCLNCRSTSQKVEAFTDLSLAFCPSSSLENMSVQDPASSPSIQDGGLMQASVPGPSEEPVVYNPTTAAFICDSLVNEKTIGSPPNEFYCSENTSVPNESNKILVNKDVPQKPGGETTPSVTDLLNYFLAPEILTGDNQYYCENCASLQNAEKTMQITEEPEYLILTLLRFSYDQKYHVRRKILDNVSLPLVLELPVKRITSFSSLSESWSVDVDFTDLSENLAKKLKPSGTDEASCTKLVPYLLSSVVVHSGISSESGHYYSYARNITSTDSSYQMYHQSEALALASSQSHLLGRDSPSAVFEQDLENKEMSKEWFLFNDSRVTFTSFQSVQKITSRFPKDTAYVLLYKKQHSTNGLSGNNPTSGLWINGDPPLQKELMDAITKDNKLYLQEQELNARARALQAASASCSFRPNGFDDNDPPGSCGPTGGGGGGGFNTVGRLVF
Method in brief: as §1

[4] = molecular target: T3, USP39 (UniProt Q53GS9)
T3 sequence (whole entry): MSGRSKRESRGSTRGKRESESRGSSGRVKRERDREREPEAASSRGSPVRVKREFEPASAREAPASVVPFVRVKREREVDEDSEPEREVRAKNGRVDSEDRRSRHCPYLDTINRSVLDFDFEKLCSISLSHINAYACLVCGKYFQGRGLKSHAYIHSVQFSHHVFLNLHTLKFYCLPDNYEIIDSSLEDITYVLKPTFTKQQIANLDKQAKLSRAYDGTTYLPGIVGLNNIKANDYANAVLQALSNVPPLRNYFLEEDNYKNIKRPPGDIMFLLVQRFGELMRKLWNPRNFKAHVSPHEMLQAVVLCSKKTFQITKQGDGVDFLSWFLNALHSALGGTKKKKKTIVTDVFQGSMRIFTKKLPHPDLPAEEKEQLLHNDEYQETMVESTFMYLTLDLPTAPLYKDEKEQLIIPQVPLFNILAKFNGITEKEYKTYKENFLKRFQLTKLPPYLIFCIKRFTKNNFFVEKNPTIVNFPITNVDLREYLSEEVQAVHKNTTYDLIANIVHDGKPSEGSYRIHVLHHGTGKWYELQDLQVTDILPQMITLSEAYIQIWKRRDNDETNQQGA
Method in brief: as §1

[5] = molecular target: T4, USP4 (UniProt Q13107)
T4 sequence (whole entry): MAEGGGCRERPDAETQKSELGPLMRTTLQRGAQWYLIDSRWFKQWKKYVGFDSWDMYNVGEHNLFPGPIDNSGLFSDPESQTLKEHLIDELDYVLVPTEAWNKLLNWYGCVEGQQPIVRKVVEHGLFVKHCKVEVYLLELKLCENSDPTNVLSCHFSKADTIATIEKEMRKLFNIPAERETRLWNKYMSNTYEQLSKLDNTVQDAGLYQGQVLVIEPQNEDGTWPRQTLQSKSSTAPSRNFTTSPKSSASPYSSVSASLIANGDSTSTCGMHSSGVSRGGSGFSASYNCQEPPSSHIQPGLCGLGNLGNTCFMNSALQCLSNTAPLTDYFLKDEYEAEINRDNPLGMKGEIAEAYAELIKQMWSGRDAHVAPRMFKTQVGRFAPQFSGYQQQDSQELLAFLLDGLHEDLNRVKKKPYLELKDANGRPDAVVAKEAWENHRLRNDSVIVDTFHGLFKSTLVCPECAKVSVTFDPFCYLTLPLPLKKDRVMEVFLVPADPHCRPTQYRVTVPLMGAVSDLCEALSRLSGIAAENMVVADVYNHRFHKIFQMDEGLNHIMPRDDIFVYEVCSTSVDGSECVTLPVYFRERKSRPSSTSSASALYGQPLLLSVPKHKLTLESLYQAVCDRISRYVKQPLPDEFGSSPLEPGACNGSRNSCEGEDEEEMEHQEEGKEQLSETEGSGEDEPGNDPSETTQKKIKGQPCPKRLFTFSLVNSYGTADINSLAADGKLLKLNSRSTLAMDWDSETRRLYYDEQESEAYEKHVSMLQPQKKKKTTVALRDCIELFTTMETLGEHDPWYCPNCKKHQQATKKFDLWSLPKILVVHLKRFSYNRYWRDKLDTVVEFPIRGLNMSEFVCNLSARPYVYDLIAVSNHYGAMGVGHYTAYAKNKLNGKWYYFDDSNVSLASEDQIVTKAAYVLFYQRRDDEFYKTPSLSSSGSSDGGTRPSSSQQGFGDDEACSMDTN
Method in brief: as §1

Measured: log2 ratio of Biotin-Ahx-Ub-VS probe labelling

O=C(CCl)NCCc1cccc2ccccc12
inactive: [1] -0.192 | [2] -0.0173 | [3] 0.0792 | [4] -0.0508 | [5] 0.143
